Assay in all cases: NCI-60 one-dose screen, 48 h (100 = growth as untreated, 0 = no growth, -100 = all killed)
Conditions in all cases: 10 µM unless noted

The subject of test [1] is HCT-15 colon.
For test [2], the system named is HT29 colon.
The test system of test [3] is SNB-75 CNS.
The subject of test [4] is SNB-19 CNS.
Test [5] relates to U251 CNS.
Test [6] concerns PC-3 prostate.
Test [7] deals with SK-MEL-5 melanoma.
Test [8] concerns LOX IMVI melanoma.
The subject of test [9] is SK-MEL-28 melanoma.
Test [10] has as its system UACC-62 melanoma.

The values below come from PubChem BioAssay (NCI).

Each structure is given as a SMILES string. The panel holds about 83,000 compounds, 20% with a hit somewhere; the sample as a whole holds those more often.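 Growth was measured after 48 h exposure to one concentration of compound in 96-well plates. Values under 10 count as active.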 A number with no mark means an inactive call. Calls of active or inactive are those of the source.

`Cc1cc(NC(=O)CNc2nc(Oc3ccc(F)cc3)nc(-c3ccc(F)cc3)n2)ccc1Cl`: the growth in test [1] was 102%; in test [2] it was 94%; in [3], 87.8%; in [4], 100%; in test [5], 98.4%; in test [6] it was 89.1%. Also, the growth in test [7] is 99.1%; in test [8], 96.1%; in [9] it was 109%.

With `O=C1NC(SCc2ccc(F)cc2)=N/C1=C/c1cccc(OCc2ccc(Cl)cc2)c1`, the growth in test [1] was 72.1%; in test [2] it was 68.1%; in test [3] it was 50.7%; in [4] it was 33.4%; in test [5], -41.2% (active); in [6], 77.5%. In addition, the growth is 83% in [7], 24.7% in test [8] and 91.2% in test [9].

As for `C[C@@H]1C(=O)[C@@H]2C[C@@H](O)[C@@H](O)C[C@]2(C)[C@H]2CC[C@@]3(C)C(=C12)CC[C@@H]3[C@@](C)(O)[C@H](O)CCC(C)(C)O`, the growth in test [1] was 107%; in test [2], 97.6%; in test [3] it was 108%; in test [4] it was 104%; in test [5], 96.6%; in [6] it was 96.4%. The growth in test [7] was 98.1%; in test [8], 101%; in test [9], 113%.

As for `Nn1c(SCC(=O)Nc2ccc(Cl)cc2)nnc1-c1cc(F)c(Cl)cc1Cl`, the growth in test [1] is 79.3%; in test [2], 95%; in test [3], 81.2%; in test [4], 98%; in test [5] it was 94.4%; in test [6] it was 85.7%. For the same molecule, the results for the growth in [7], in [8] and in test [9] were 86.6%, 86% and 98.1%, respectively.

Regarding `O=C1C(=O)c2c(nc3ccc(Br)cn23)-c2ccccc21`, the growth in test [1] is -75.7% (active); in [2], -29.1% (active); in test [3] it was -95.3% (active); in test [4], -86.4% (active); in [5] it was -100% (active); in [6], -63.4% (active). Besides, the results for the growth in test [7], in test [8] and in test [9] were -97.6% (active), -76.6% (active) and -60% (active), respectively.

Regarding `N#CCNc1ccc(C(=O)O)cc1`, the growth in [1] is 105%; in test [2] it was 101%; in [3] it was 103%; in [4], 102%; in test [5], 95%; in test [6] it was 94.3%. For the same molecule, the growth was 101% in test [7], 107% in test [10], 98.5% in test [8] and 118% in [9].

For `CCOC(=O)c1cnn(-c2nc(-c3ccc(F)cc3)c(C#N)c(N3CCOCC3)n2)c1N`, the growth in test [1] is 101%; in [2] it was 92%; in test [3], 82.2%; in [4] it was 95.1%; in test [5] it was 95.3%; in test [6] it was 95.1%. For the same molecule, the results for the growth in test [7], in test [8] and in test [9] were 96.6%, 106% and 111%, respectively.

With `COc1ccc(-c2cc(-c3nnc(SCC(=O)Nc4ccc(/C(C)=N\O)cc4)o3)c3ccccc3n2)cc1`, the growth in [1] was 100%; in test [2], 101%; in test [3], 98.3%; in test [4], 90.8%; in [5] it was 101%; in test [6], 100%. The growth in [7] is 99.2%; in [8] it was 97.7%; in test [9], 114%.

On to `CCCCn1c(=O)c(/C=C/C(=O)/C=C/c2cc3ccccc3n(CCCC)c2=O)cc2ccccc21`, for which the growth in test [1] is 1.62% (active); in [2] it was -88.9% (active); in test [3] it was 48.8%; in test [4], 16.2%; in test [5], -48.3% (active); in [6], 1.47% (active). Moreover, the growth in test [7] was -74.5% (active); in test [8], -80.3% (active); in [9] it was -8.48% (active).

With `O=C1NN(c2ccccc2)C(c2ccc3c(c2)OCO3)N2CCC[C@@H]12` (some centres undefined), the growth in test [1] is 102%; in test [2], 85.8%; in test [3], 93.6%; in test [4] it was 103%; in [5], 95.1%; in test [6], 90.7%. For the same molecule, the values for the growth in test [7], in [8] and in test [9] were 106%, 91.9% and 111%, respectively.

Take `COc1ccc2oc(=O)cc(-c3nc4ccc(N)cc4[nH]3)c2c1`: the growth in test [1] was 97.7%; in [2], 97.3%; in test [3], 53.6%; in test [4], 90.9%; in test [5], 86.2%; in test [6], 81.1%. In addition, the growth in test [7] is 81.5%; in test [10], 91.5%; in test [8], 78.6%; in [9], 111%.

Take `CN1CCN(S(=O)(=O)O[C@@H]2C(=O)N(c3cc4c5ccccc5ccc4c4ccccc34)[C@H]2c2ccc(F)cn2)CC1`: the growth was 84.8% in test [1]; 82% in test [2]; 74.6% in test [3]; 85% in test [4]; 78.6% in [5]; 63.9% in test [6]. In addition, the growth in test [7] is 88.7%; in [8] it was 84.5%; in test [9] it was 113%.

As for `COc1cc(-c2nn(-c3ccc(Br)cc3)cc2CO)ccc1O`, the growth in test [1] was 87.4%; in [2] it was 88.8%; in test [3], 87.7%; in test [4], 94%; in test [5], 95.2%; in [6] it was 75%. Also, the values for the growth in [7], in [8] and in test [9] were 94.1%, 86.5% and 110%, respectively.

As to `CCOC(=O)c1c(C(F)(F)F)n([O-])c2ccc(Cl)cc2[n+]1=O`, the growth in test [1] is -60.2% (active); in test [2], -43.2% (active); in test [3] it was -52.2% (active); in [4], 32.4%; in test [5], -87.7% (active); in test [7], -93.2% (active). Besides, the growth is -86.8% (active) in [8] and -32.8% (active) in [9].

For `FC(F)(F)c1ccc2c(Nc3cccc(C4CC(c5ccccc5)=NN4c4ccc(Cl)cc4)c3)ccnc2c1` (centres undefined), the growth is 5.61% (active) in test [1]; 19% in [2]; 70% in test [3]; 41.4% in test [4]; 29.3% in [5]; 75.1% in test [7]. Moreover, the growth in test [10] was 49.4%; in test [8] it was -53.9% (active); in test [9] it was 48.6%.

Take `N#Cc1ccc(Oc2ccc3ccc(=O)oc3c2)cc1`: the growth was 98% in test [1]; 114% in test [2]; 97.2% in test [3]; 89.3% in [4]; 91.7% in test [5]; 103% in test [7]. Further, the growth was 88.3% in [10], 93.4% in test [8] and 107% in test [9].

On to `COc1cc([C@H](C)c2ccc3ccccc3c2)cc(OC)c1OC`, for which the growth is 21.7% in [1]; 8.72% (active) in test [2]; 0.258% (active) in test [3]; 32.7% in test [4]; 19.6% in test [5]; 18.1% in test [7]. Besides, the growth in test [10] was 32.5%; in test [8], 48.6%; in test [9], 61.8%.

`C=CCn1c(CN2CCN(c3cc4c(cc3F)c(=O)c(C(=O)O)cn4C3CC3)CC2)n[nH]c1=S`: the growth in test [1] was 103%; in test [2], 90.5%; in test [3] it was 99.8%; in test [4], 107%; in test [5] it was 103%; in [7], 106%. For the same molecule, the growth is 99.9% in test [10], 81.8% in test [8] and 97.2% in test [9].

For the molecule `O=C1C(Cl)=C(Nc2ccc3c(c2NC2=C(Cl)C(=O)c4ccccc4C2=O)C(=O)c2ccccc2C3=O)C(=O)c2ccccc21`, the growth in test [1] was 15.6%; in [2] it was 5.49% (active); in [3] it was -15.1% (active); in test [4], 29.1%; in [5], 14.3%; in test [7], -95.5% (active). Further, the growth is 3.18% (active) in test [8] and 47.1% in [9].

For the molecule `C=C(C)[C@@H]1CC[C@]2(C(=O)NCCCO)CC[C@]3(C)[C@H](CC[C@@H]4[C@@]5(C)CCCNC(C)(C)[C@@H]5CC[C@]43C)[C@@H]12`, the growth in test [1] is 68.6%; in [2], 7.18% (active); in [3], 72.2%; in test [4], 85.4%; in [5], 53.7%; in test [7], 13%. Further, the growth in test [10] is 83.8%; in [8] it was 78.7%; in test [9], 51.3%.

As to `O=[N+]([O-])c1cccc(CN(Cc2cccc([N+](=O)[O-])c2O)c2ccccc2)c1O`, the growth was 69.4% in [1]; 56.1% in [2]; 86.1% in [3]; 92% in test [4]; 85.4% in [5]; 90.5% in test [7]. Also, the results for the growth in [10], in test [8] and in test [9] were 69.6%, 79.6% and 96.7%, respectively.
